Results as given in PubChem BioAssay AID1347165 (National Center for Advancing Translational Sciences (NCATS), 2019).
Screen size: about 220,000 compounds; about 5,700 (2.6%) were called active. Another 18% or so got no clear call; they are omitted. The call rests on the fitted dose curve; in most records, active means well fitted inhibition curve with a large enough effect; inconclusive means small, poorly fitted or top-dose-only effect; inactive means no such curve, though single readings can be large or run the other way. The sample as a whole holds a higher share of actives than the screen did.

biological target: Lysine-specific demethylase 5B (Homo sapiens) (UniProt Q9UGL1); test: Primary screen for KDM5B Histone Demethylases FDH-coupled qHTS; conditions: FDH-coupled NADH fluorescence (FDH is formaldehyde dehydrogenase); series mostly up to 57.7 µM; activity change, negative = inhibition: at the top concentration; further: nearly all actives have a fitted effect of over 70% in size; on activity change, negative = inhibition: 0% is about no effect
In short: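 Inhibition is measured as reduced NADH fluorescence generation from FDH coupling to formaldehyde release. Truncated KDM5BΔAP at 200 nM final acts on H3K4me3 peptide (12.5 µM in substrate mix) in pH 7.5 HEPES buffer with Tween-20, 30 min, room temperature.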
Potency means the concentration at half of the fitted maximal effect.

Sequence of Lysine-specific demethylase 5B (Homo sapiens) (Q9UGL1 whole entry, looked up, the tested form may be a part): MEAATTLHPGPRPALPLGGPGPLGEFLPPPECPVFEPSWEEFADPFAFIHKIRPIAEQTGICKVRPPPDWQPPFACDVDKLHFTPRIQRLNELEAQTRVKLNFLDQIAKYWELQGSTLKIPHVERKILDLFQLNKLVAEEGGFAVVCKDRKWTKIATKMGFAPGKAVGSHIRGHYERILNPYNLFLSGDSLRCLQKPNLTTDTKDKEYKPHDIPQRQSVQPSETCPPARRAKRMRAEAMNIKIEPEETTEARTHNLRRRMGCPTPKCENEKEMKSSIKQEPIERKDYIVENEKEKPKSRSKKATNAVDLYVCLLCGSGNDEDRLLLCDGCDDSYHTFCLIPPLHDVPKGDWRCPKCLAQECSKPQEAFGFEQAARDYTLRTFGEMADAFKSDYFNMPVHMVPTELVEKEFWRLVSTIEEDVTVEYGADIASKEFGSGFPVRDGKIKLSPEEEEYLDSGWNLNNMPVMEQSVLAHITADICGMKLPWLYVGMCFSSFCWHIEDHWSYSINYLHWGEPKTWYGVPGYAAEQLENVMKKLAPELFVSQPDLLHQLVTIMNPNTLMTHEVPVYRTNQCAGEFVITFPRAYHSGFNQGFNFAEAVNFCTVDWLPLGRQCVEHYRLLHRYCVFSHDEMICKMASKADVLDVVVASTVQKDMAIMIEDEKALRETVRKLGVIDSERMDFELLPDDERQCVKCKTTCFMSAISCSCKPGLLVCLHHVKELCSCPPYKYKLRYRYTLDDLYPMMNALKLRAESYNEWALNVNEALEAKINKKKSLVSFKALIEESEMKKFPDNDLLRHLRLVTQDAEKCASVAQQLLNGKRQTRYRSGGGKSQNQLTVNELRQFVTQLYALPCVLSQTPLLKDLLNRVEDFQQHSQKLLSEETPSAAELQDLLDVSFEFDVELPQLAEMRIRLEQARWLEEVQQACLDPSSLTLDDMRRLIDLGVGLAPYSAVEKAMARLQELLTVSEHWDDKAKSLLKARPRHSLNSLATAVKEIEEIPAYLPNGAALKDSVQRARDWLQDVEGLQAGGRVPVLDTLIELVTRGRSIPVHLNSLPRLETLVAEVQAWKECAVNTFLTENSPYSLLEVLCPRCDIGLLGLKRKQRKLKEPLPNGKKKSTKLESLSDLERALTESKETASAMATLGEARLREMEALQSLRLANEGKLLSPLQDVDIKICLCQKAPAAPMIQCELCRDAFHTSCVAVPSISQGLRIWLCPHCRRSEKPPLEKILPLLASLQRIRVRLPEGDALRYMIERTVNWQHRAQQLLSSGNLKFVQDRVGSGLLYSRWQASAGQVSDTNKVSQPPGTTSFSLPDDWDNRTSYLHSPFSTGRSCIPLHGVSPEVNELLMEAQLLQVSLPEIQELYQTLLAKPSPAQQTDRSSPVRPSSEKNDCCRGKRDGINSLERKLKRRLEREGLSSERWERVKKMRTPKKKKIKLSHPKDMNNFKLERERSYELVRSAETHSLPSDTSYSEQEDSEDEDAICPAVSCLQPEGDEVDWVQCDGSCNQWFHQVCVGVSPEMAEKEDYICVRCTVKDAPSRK

Activity change, negative = inhibition, inactive:
CCN(CC)Cc1ccc(CNC(=O)C2CCN(c3nc4ccccc4o3)CC2)cc1 -10.5%, COc1ccc(CNC(=O)COC(=O)C(CCSC)N2C(=O)c3ccccc3C2=O)cc1 (centres undefined) -3.03%, O=C(NCC1Cn2cccc2C(=O)N1Cc1ccccc1)c1ccco1 (centres undefined) 11.7%, COc1ccc(Oc2c(C)oc3cc(OCC(=O)NCc4ccccc4)ccc3c2=O)cc1 -5.87%, Cc1nccnc1N1CCC(c2nnc(CN3CCCC3)n2C)CC1 9.79%, N#Cc1cccc(Oc2cccc3cccnc23)c1C#N -19.6%, Cc1ccc(Nc2cc(C)nc3c(C)c(C)cc([N+](=O)[O-])c23)c(C)c1 -12.7%, COc1ccc(CN2CC(Oc3ccc(F)c(F)c3)C2)cc1 -0.531% [at 149 µM], O=C(NCc1c[nH]c2ncccc12)c1ccccc1F 36.6% [at 86.2 µM], Cc1cc(C)c(NC(=O)COc2ccc(C(=O)Nn3c(C)ccc3C)cc2)c(C)c1 -27.9%, O=C1CCC/C(=N/NC(=O)c2cc(-c3ccncc3)nc3ccccc23)C1 -14.2%, O=C1c2ccccc2NC(c2cnc3ccccc3n2)N1c1ccc(Cl)cc1 (centres undefined) 3.11%, NC(=O)c1cccc(-c2ncc3c(n2)OCCN(c2cccc(C(F)(F)F)c2)C3=O)c1 -19.4% [at 86.2 µM], O=C1c2cnc(-c3ccccc3)nc2OCCN1c1ccccc1 -26.1% [at 86.2 µM], COc1cc(F)ccc1C(C)=O 15.6%, COc1ccc2c(COC(=O)c3cc4ccccc4cc3O)cc(=O)oc2c1 -21.8%, COc1ccc(Cl)cc1NC(=O)N1CCC2(CC1)N=C(c1ccc(C)c(C)c1)C(=O)N2 6.31%, CCc1ccc(CNC(=O)C2CCN(c3nn4cc(-c5ccc(F)cc5)nc4s3)CC2)cc1 13.6%, COc1ccc(C(=O)Nc2oc3ccc(Cl)cc3c(=O)c2-c2cc(OC)c(OC)c(OC)c2)cc1 0.542%, O=C(c1cccc(C(F)(F)F)c1)N1CCC2(CC1)CC(O)CCO2 (centres undefined) 25.6%, O=C(OCc1cccc(Cl)c1)c1ccc(N2CCOCC2)nc1 -16.1%, N#CCCC(C#N)Cn1nc(-c2ccccc2)c2ccccc2c1=O (centres undefined) 4.44%, Cc1ccc(CN2CCNC(=O)C2CC(=O)NC2(CO)CCCC2)cc1 (centres undefined) -28.9%, CCc1cc(CC)n(-c2nc3c(c(=O)n(C)c(=O)n3C)n2C)n1 15.4%, CC1CCC(NC(=O)CCCc2ccccc2)CC1 (centres undefined) -6.51%, O=C(Nc1ccccc1C(F)(F)F)N1CCC(N2CCN(Cc3ccccn3)C(=O)C2=O)CC1 19.7%, Cc1nc(Cc2nn3c(-c4cc(Cl)ccc4F)nnc3s2)cs1 10.3%, Cc1ccccc1NC(=O)C(C)Sc1ccc(C(F)(F)F)cn1 (centres undefined) 35.1%, CCn1cnnc1CC1CCN(C(=O)C2CCN(Cc3nc(-c4cccc(C)c4)oc3C)CC2)CC1 -9.74%, Cn1c(Oc2cccc(Cl)c2)nc2c1c(=O)n(Cc1ccc(F)cc1)c(=O)n2C 4.11%, COc1ccc(C(=O)Nc2cccc(-c3nnc4n3CCCC4)c2)cc1 -18.8%, CCc1nc2nc3c(cn2n1)C(=O)CC(c1ccc(Cl)cc1)C3 (centres undefined) -0.51%, CCc1ccccc1NC(=O)c1cc(C)nc2ccccc12 3.59%, O=C(NCc1ccccc1)C1CCN(c2nc3ccccc3o2)CC1 11.2%, O=C(NC1CCCN(c2cc(-c3ccc(F)cc3)[nH]n2)C1)c1ccc(Br)cc1 (centres undefined) 7.03%, Cc1cc(C)nc(NC(=O)Nc2ccc(C)c(F)c2)c1 4.73%, O=S(=O)(CCSc1nnc(-c2ccccc2)o1)c1ccc(Br)cc1 3.11%, COc1ccc(OC)c(NC(=O)COc2c(C)cc(C)cc2C)c1 9.24%, CCCn1nc(C(=O)OCC(=O)N2CCc3ccccc32)c2ccccc2c1=O 24.1%, CC(C)c1nnc(NC(=O)c2cc(Cl)c3c(c2)OCCO3)s1 -1.89%, O=C(c1ccccc1F)N1CCC(c2nn(-c3ccc(Cl)cc3)c(=O)[nH]2)CC1 -1%, O=C(NCc1cccnc1)c1cnc2ccccc2n1 -14.4%, O=C(Cc1cccc(Cl)c1)N1CCC2(CN[S+](=O)([O-])c3cccnc3O2)C1 (centres undefined) 9.87% [at 115 µM], CCOC(=O)N1CCN(Cc2cc(=O)oc3c(C)c(C)cc(C)c23)CC1 7.55%, C=CCNC(=O)c1cn2c(n1)CN([S+](C)(=O)[O-])CC2 9.43% [at 149 µM], CC1CCN(C(=O)C[C@@H]2c3nc(NC(=O)c4ccnc(Cl)c4)sc3C[C@@H]3[C@](C)(CO)[C@H](O)CC[C@]32C)CC1 2.05%, COc1ccc(-c2cc(C(=O)N3CCN(CC(=O)N4CCOCC4)CC3)c3ccccc3n2)cc1 -999%, Cc1ccc(S(=O)(=O)NCCC(=O)Nc2cccc(S(N)(=O)=O)c2)cc1C 31.2%, O=C(O)c1cccc(NC(NC(=O)c2cccs2)C(=O)c2ccccc2)c1 (centres undefined) 4.76%, CC(C)NC(NC(=O)c1ccc(C(C)(C)C)cc1)C(Cl)(Cl)Cl (centres undefined) 9.93%, CSc1ccc(/C=N/Nc2c(Cl)cc(Cl)cc2Cl)cc1 -27.6%, C=CCNC(=O)C1N(C(C)C)C(=O)C12CCCCC2 (centres undefined) -10.2%

Potency, active:
O=C(NCc1ccccc1C(F)(F)F)c1cc2n(n1)CC(c1ccc3c(c1)OCO3)OC2 (centres undefined) 31.6 µM, Oc1ccc(-c2ccc(-c3nc(CCc4ccccc4)no3)cn2)cc1 25.1 µM, O=C1c2cnc(-c3ccc(O)c(F)c3)nc2OCCN1Cc1ccccc1 20 µM, O=C(c1cccc2[nH]ccc12)N1C[C@@H](CO)[C@H](c2ccccn2)C1 17.8 µM, O=C(NCc1ccc(F)cc1)c1nc(-c2ccccc2)c2ccccn12 28.2 µM, O=C(NC1CCN(c2nc3ncccc3o2)CC1)c1ccc(Cl)nc1 25.1 µM, Cc1cccc(-n2nc(-c3c(C)nc4scc(CC(=O)NCc5ccco5)n4c3=O)cc2C)c1C 31.6 µM, COc1ccc(Nc2cc3c(nc2-c2ccccc2)nc(C(=O)NCCN(C)C)n3C)cn1 31.6 µM, CC(C)N1C(=O)C2(CCCC2)C1C(=O)Nc1ccc2c(c1)N(C)CCC2 (centres undefined) 31.6 µM, COc1ccc2cc(C(=O)N3C[C@@H](Oc4ccccc4)C[C@H]3C(=O)N3CCOCC3)[nH]c2c1 28.2 µM, COc1ccc(-c2ccc3nnc(CNC(=O)C(C)Oc4ccc(Cl)cc4)n3n2)cc1 (centres undefined) 28.2 µM, O=C(NC1CCN(c2cc(-c3ccc(F)cc3)[nH]n2)C1)c1cc2ccccc2[nH]1 (centres undefined) 8.91 µM
